Results from article PMC4552634, “A New Set of Chemical Starting Points with Plasmodium falciparum Transmission-Blocking Potential for Antimalarial Drug Discovery” (PLoS ONE, 2015).
Out of some 13,000 compounds screened, about 3,200 (25%) showed an effect of 50% or more. This is one part of the list.

System: P. falciparum stage V gametocytes
Design: BacTiter-Glo ATP luminescence viability of purified stage V gametocytes in 384-well plates, per cent inhibition versus DMSO
Conditions: 48 h, 5 µM; inhibitor

First: CC(=O)c1sc(NC(=O)Nc2ccc(C)cc2C)nc1C [TCMDC-124895]
Second: Cc1ccc(NC(=O)c2cc(S(=O)(=O)NC(C)(C)C)ccc2C)nc1 [TCMDC-125009]
The “% Inhibition” value of the first is lower: -9.928% for the first, 54.13% for the second.

Compared with `CO/C(=C\C=C\c1cc2cc(Cl)c(Cl)cc2[nH]1)C(=O)Nc1ccc(NCCN(C)C)nc1` [TCMDC-139073], `O=C(/C=C/c1ccc(Cl)c(Cl)c1)NCCCCCN1CCCN(C(=O)Nc2cc(Cl)nc(Cl)c2)CC1` [TCMDC-135888] is higher in “% Inhibition” value: -22.07% for the first, -3.146% for the second.

Going from `Cc1cccc2[nH]c(C3CCN(CC4CCN(C(=O)/C=C/c5ccc(Cl)c(Cl)c5)CC4)CC3)nc12` [TCMDC-140146] to `O=C(/C=C/c1ccc(Cl)c(Cl)c1)N1CCN(C(=O)Nc2cccc(C(F)(F)F)c2)CC1` [TCMDC-135944], the “% Inhibition” value falls from -0.3523% to -35.14%.

First: CCOC(=O)[C@H](Cc1cccc2ccccc12)NC(=O)[C@H](CCC(=O)OC(C)(C)C)NC(=O)c1ccc(N(C)Cc2cnc3nc(N)nc(N)c3n2)cc1 [TCMDC-137288]
Second: Cc1cccc(CNc2nc(C)cc(N[C@@H](CC(C)C)C(=O)NCCOc3ccccc3)n2)c1 [TCMDC-134892]
The “% Inhibition” value of the first is higher: 41.06% for the first, -42.27% for the second.

Compared with `Cc1cccc2nc(-c3ccc(-c4ccc(CNCCCN5CCCC5=O)cc4)s3)[nH]c12.O=C(O)C(F)(F)F` [TCMDC-132755], `CC(=O)Nc1cccc(CNCc2ccc(-c3cnc(N4CCCC(C)(C)C4)nc3)cc2)c1` [TCMDC-133549] is lower in “% Inhibition” value: 11.61% for the first, -38.45% for the second.

Compared with `CCOC(=O)c1ccc(OCCOc2ccccc2)cc1` [TCMDC-125533], `CCCCOC(=O)c1ccc(Nc2cc(C)nc3ccc(OC)cc23)cc1` [TCMDC-124192] is higher in “% Inhibition” value: 1.604% for the first, 8.663% for the second.

Compared with `CCCCOc1ccc(C(=O)C(CCC(CNC(C)(C)C)C(=O)c2ccc(OCCCC)cc2)CNC(C)(C)C)cc1` (stereo not drawn) [TCMDC-124120], `CCCCCN1CCC(NC(=O)c2ccc(C(=O)Nc3ccc(C(C)C)cc3)cc2)C1` (stereo not drawn) [TCMDC-136744] is lower in “% Inhibition” value: 110.6% for the first, -20.17% for the second.

Compared with `CCCc1ccc(S(=O)(=O)NC2CCN(C(=O)Nc3ccc(I)cc3)CC2)cc1` [TCMDC-139436], `Cc1cc(N2CCC(NS(=O)(=O)c3ccc(F)cc3)CC2)nc(Nc2cccc(C#N)c2)n1` [TCMDC-134214] is higher in “% Inhibition” value: 4.903% for the first, 18.32% for the second.

Compared with `CS(=O)(=O)CCNC(=O)c1ccc(-c2cc3c(Nc4ccc5c(cnn5Cc5ccccc5)c4)ncnc3cn2)o1` [TCMDC-138125], `Cc1cc(N[C@@H](Cc2ccccc2)C(=O)NCc2cccs2)nc(NCCc2ccc(F)cc2)n1` [TCMDC-134787] is higher in “% Inhibition” value: 1.646% for the first, 66.5% for the second.

First: Cc1cc(N[C@@H](Cc2ccccc2)C(=O)NCc2cccs2)nc(NCCc2ccccn2)n1 [TCMDC-134747]
Second: Cc1cc(N[C@@H](Cc2ccccc2)C(=O)NCc2cccs2)nc(NCCc2cccnc2)n1 [TCMDC-134819]
The “% Inhibition” value of the first is higher: 121.6% for the first, 56.43% for the second.

First: Cc1cc(N[C@@H](Cc2ccccc2)C(=O)NCc2cccs2)nc(NCC2CCCCC2)n1 [TCMDC-134930]
Second: COc1ccccc1CCNc1nc(C)cc(N[C@@H](Cc2ccccc2)C(=O)NCc2cccs2)n1 [TCMDC-134802]
The “% Inhibition” value of the first is lower: -30.67% for the first, 51.92% for the second.

Compared with `CC(C)(C)c1cc(C(=O)Nc2ccc(C(=N)N)cc2)c(O)c(C(C)(C)C)c1` [TCMDC-136316], `COc1ccc(NC(=O)c2cn(-c3ccc(C(C)(C)C)cc3)nc2C)cc1N1CCN(C)CC1` [TCMDC-138689] is lower in “% Inhibition” value: 24.98% for the first, -23.67% for the second.

Compared with `CCc1ccc(C(=O)Nc2cccc(CN3CCCN(Cc4ccc(O)cc4)CC3)c2)cc1` [TCMDC-141884], `O=C(Nc1cccc(CN2CCCN(Cc3ccc4c(c3)OCO4)CC2)c1)c1ccc(Cl)c(Cl)c1` [TCMDC-141820] is lower in “% Inhibition” value: 21.35% for the first, -97.11% for the second.

Going from `Cc1ccc(NC(=O)c2cccc(CN3CCCN(CC4CCCCC4)CC3)c2)cc1F` [TCMDC-135958] to `Cc1cccc(CCNC(=O)c2cc(Br)cc(N3CCN(c4ccncc4)CC3)c2)c1` [TCMDC-135149], the “% Inhibition” value falls from -34.77% to -71.81%.

Compared with `COCCSc1nc2scc(C)c2c(=O)n1Cc1cccc(OC)c1` [TCMDC-134420], `COc1ccc(OC)c(NC(=O)CSc2nc(-c3ccccc3Cl)ns2)c1` [TCMDC-124547] is higher in “% Inhibition” value: 25.73% for the first, 60.03% for the second.

Going from `Nc1ncnc2c1ncn2C(CO)Cc1ccc(O)cc1` (stereo not drawn) [TCMDC-137893] to `FC(F)(F)c1ccc(COc2cc(Cl)ccc2Cn2ccnc2)cc1` [TCMDC-137640], the “% Inhibition” value rises from -20.6% to -9.557%.

Going from `C[C@H](Cc1ccc(C[C@@H](C)NCC(O)c2cc(Cl)c(N)c(Cl)c2)cc1)NCC(O)c1cc(Cl)c(N)c(Cl)c1` (stereo partly drawn) [TCMDC-131548] to `O=C(Nc1ccc(Cl)c(Cl)c1)N1CCC(CNCc2cccc([N+](=O)[O-])c2)CC1` [TCMDC-141279], the “% Inhibition” value falls from 39.43% to 18.17%.

Going from `CCOC(=O)c1ccc(NC(=O)Nc2ccc(-c3cccc(-c4nc5ccc(F)cc5[nH]4)c3)cc2)cc1` [TCMDC-133269] to `Fc1ccc2nc(-c3cccc(-c4cccc(CN5CCN(c6cnccn6)CC5)c4)c3)[nH]c2c1` [TCMDC-132676], the “% Inhibition” value rises from -27.05% to -22.96%.

Compared with `Cc1cc(N[C@@H](Cc2ccccc2)C(=O)NCc2cccs2)nc(NCCc2ccccc2)n1` [TCMDC-134775], `Cc1cc(N[C@@H](Cc2ccccc2)C(=O)NCCc2ccccc2)nc(NCCc2cccs2)n1` [TCMDC-134874] is lower in “% Inhibition” value: 70.11% for the first, 14.35% for the second.

Compared with `Cc1cc(N[C@@H](Cc2ccccc2)C(=O)NCc2cccs2)nc(Nc2ccccc2)n1` [TCMDC-134734], `COc1ccccc1Cc1nc2ccccc2nc1SCC(=O)Nc1cccc(C(F)(F)F)c1` [TCMDC-123879] is higher in “% Inhibition” value: -21.51% for the first, 0.3581% for the second.

First: Cc1cc(N(C)C2CCN(C)C2)nc(Nc2ccccc2Cl)n1 (stereo not drawn) [TCMDC-137007]
Second: Cc1cc(N2CCC(NS(=O)(=O)c3ccccc3)CC2)nc(Nc2cccc(C#N)c2)n1 [TCMDC-134213]
The “% Inhibition” value of the first is lower: 12.36% for the first, 22.13% for the second.

Going from `Cc1ccc(C)c(S(=O)(=O)Nc2ccc(Br)cc2C(=O)Nc2cccc(C(F)(F)F)c2)c1` [TCMDC-141482] to `O=C(Nc1cccc(Cl)c1)c1cc2ccccc2cc1O` [TCMDC-124171], the “% Inhibition” value falls from 10.24% to 9.946%.

Going from `Cc1cc(NC(=O)c2cc(S(=O)(=O)N3CCCCC3)ccc2C)no1` [TCMDC-124530] to `COc1ccc(CC(=O)Nc2ccc(Nc3nc(C)cc(N4CCCC4)n3)cc2)cc1` [TCMDC-124966], the “% Inhibition” value falls from 23.56% to -9.476%.

Going from `CN1CCCC1CCNCc1cccc(-c2cnc(N3CCCC(C)(C)C3)nc2)c1` (stereo not drawn) [TCMDC-133144] to `CN1CCCC1CCNCc1cccc(-c2cnc(N(C)C3CCCCC3)nc2)c1` (stereo not drawn) [TCMDC-133141], the “% Inhibition” value falls from 90.28% to 75.89%.

Compared with `CC1(C)CCCN(c2ncc(-c3cccc(CNCc4ccccc4O)c3)cn2)C1` [TCMDC-133139], `CN(c1ncc(-c2cccc(CNCc3ccccc3O)c2)cn1)C1CCCCC1` [TCMDC-133137] is lower in “% Inhibition” value: 32.42% for the first, -20.17% for the second.

First: CN(CCc1ccccc1)c1ncc(-c2cccc(CNCCC3CCCN3C)c2)cn1 (stereo not drawn) [TCMDC-133143]
Second: CCCN(CC1CC1)c1ncc(-c2cccc(CNCCC3CCCN3C)c2)cn1 (stereo not drawn) [TCMDC-133142]
The “% Inhibition” value of the first is higher: 92.22% for the first, 40.53% for the second.

Going from `COC(=O)c1cc(OC)c(OC)cc1NC(=O)NC12CC3CC(CC(C3)C1)C2` [TCMDC-124384] to `COc1ccc(-n2ccnc2SCC(=O)Nc2cc(Cl)ccc2OC)c(OC)c1` [TCMDC-125135], the “% Inhibition” value rises from -44.27% to -9.787%.

Compared with `CC(Oc1ccc(Cl)cc1)C(=O)Nc1cc(C(F)(F)F)ccc1-n1cncn1` (stereo not drawn) [TCMDC-125023], `COc1ccc(NC(=O)CSc2nc(-c3ccccc3Cl)ns2)cc1` [TCMDC-123543] is higher in “% Inhibition” value: 17.82% for the first, 61.96% for the second.

Compared with `CCCC(C)Nc1nc(C)cc(N[C@@H](CC(C)C)C(=O)Nc2ccc(OC)cc2)n1` (stereo partly drawn) [TCMDC-134896], `COc1cccc(NC(=O)CSc2nc(-c3ccccc3Cl)ns2)c1` [TCMDC-123544] is higher in “% Inhibition” value: -21.51% for the first, 62.62% for the second.

Compared with `CCCCCCCCn1ccc(=N)cc1` [TCMDC-125630], `Cc1ccc2ccccc2c1CCCON1C(N)=NC(N)=NC1(C)C` [TCMDC-131758] is higher in “% Inhibition” value: 13.04% for the first, 22.75% for the second.

Going from `CCNc1cc(C(=O)N[C@@H](Cc2ccccc2)[C@H](O)CNC2CCC(C)(C)C2)cc(N2CCCCS2(=O)=O)c1` (stereo partly drawn) [TCMDC-135302] to `O=C(CSc1nc(-c2ccccc2Cl)ns1)Nc1cccc(F)c1` [TCMDC-124549], the “% Inhibition” value rises from 9.387% to 39.34%.

Going from `COc1ccc(NC(=O)CSc2nc(-c3ccccc3Cl)ns2)cc1OC` [TCMDC-125346] to `O=C(CSc1nc(-c2ccccc2Cl)ns1)Nc1cccc(Cl)c1` [TCMDC-124548], the “% Inhibition” value rises from 40.34% to 67.64%.

First: CC(=O)c1ccc(NC(=O)CSc2nc(-c3ccccc3Cl)ns2)cc1 [TCMDC-124545]
Second: O=C(CSc1nc(-c2ccccc2Cl)ns1)Nc1ccc2c(c1)OCO2 [TCMDC-124546]
The “% Inhibition” value of the first is lower: -8.871% for the first, 53.36% for the second.

First: COc1ccccc1-c1ccc2nnc(SCC(=O)Nc3ccc4c(c3)OCCO4)n2n1 [TCMDC-124319]
Second: c1ccc(COc2ccccc2COc2ccccc2-c2ccc3cccnc3n2)cc1 [TCMDC-136713]
The “% Inhibition” value of the first is lower: 10.92% for the first, 16.91% for the second.

In the case of `COc1ccc(OC)c(NC(=O)c2c(-c3c(F)cccc3Cl)noc2C)c1` [TCMDC-123664], the “% Inhibition” value is reported as 2.719%.
